Our source for the binding response (% of control) values is PubChem BioAssay AID1894 (NMMLSC, 2009).

The campaign covered roughly 5,900 compounds. About 100 (1.7%) were called active.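 Rule for the calls: active = binding response below 72% of control, or above a set upper limit, though filed actives all read lower; inactive = the rest.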 The sample as a whole holds a higher share of actives than the screen did.

Chain of Mitogen-activated protein kinase kinase kinase 3 (Homo sapiens) (Q99759 whole entry, looked up): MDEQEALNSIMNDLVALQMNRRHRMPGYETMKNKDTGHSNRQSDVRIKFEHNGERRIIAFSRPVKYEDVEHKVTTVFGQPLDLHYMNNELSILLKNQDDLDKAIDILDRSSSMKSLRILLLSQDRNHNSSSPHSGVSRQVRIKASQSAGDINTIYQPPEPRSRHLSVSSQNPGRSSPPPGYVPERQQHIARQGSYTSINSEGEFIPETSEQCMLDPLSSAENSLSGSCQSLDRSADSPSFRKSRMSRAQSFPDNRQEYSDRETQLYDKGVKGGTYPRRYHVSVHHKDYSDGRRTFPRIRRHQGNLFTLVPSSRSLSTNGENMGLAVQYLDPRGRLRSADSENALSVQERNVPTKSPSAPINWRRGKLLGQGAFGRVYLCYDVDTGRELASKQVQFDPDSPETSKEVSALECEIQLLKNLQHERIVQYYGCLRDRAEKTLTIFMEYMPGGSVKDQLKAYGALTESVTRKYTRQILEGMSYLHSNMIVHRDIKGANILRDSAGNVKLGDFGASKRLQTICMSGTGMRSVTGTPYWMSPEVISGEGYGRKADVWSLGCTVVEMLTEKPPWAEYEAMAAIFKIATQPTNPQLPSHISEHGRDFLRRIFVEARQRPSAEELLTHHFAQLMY

This experiment has as its target Mitogen-activated protein kinase kinase kinase 3 (Homo sapiens) (UniProt Q99759). In words: MEKK3 wild-type PB1 binding to MEK5, inhibitors, confirmation, biochemical, bead multiplex flow cytometry, single concentration, wildtype (AID 1894).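 Note: 100% = DMSO only wells and 0% = binding blocked by excess unlabeled MEK5; lower values mean stronger disruption of MEK5 binding to MEKK3.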 To be noted: Alexa488-MEK5 binding to MEKK3, at 10 µM, active compounds read low. Background: Flow cytometry measures light scatter and fluorescence of single cells or particles in a stream.
Take `CC(C)CC(=O)NC(=S)Nc1cc(C(=O)O)ccc1Cl`: the binding response (% of control) was 104% (inactive).
For `COc1cccc(/C=N\NC(=O)C2=NNC(=O)C2C)c1O` (configuration not stated), the binding response (% of control) is 100% (inactive).
Then `O=C(COC(=O)CNC(=O)c1ccco1)Nc1ccc(F)cc1`, with 103% (inactive).
On to `Cc1cn(COC/C=C/c2ccccc2)c(=O)[nH]c1=O`, for which the binding response (% of control) was 105% (inactive).
Then `COc1cccc(/C(C)=N/Nc2ncc(Cl)cc2Cl)c1`, with 108% (inactive).
For the molecule `COc1ccc(NC(=O)Cn2nnc(C(=O)NCCc3ccc(OC)c(OC)c3)c2N)cc1`, the binding response (% of control) was 102% (inactive).
Turning to `CCOC(=O)N1CCN(CC(=O)n2c(C)c(C)c3ccccc32)CC1`, the binding response (% of control) is 97% (inactive).
As to `CC(C)c1ccc(C(=O)NCCCc2ccccc2)cc1`, the binding response (% of control) is 98% (inactive).
Take `O=C(CN1CCN(C(=O)c2ccco2)CC1)Nc1ccc(Cl)c(C(F)(F)F)c1`: the binding response (% of control) was 104% (inactive).
Then `CCC(=C/c1sc2ccc3ccccc3c2[n+]1C)/C=C1\Sc2ccc3ccccc3c2N1C`, with 29% (active); and `Cc1ccc(Nc2nc(CSc3nnc(-c4ccncc4)n3-c3ccccc3C)cs2)cc1`, with 103% (inactive); and `CCCCOC(=O)c1ccc(N2C(=O)CC(N3CCN(C/C=C/c4ccccc4)CC3)C2=O)cc1` (configuration not stated), with 104% (inactive).
Regarding `CN1CCN(/N=C/c2ccc(C#N)cc2)CC1`, the binding response (% of control) was 86% (inactive).
Under `N#C/C(=C\C1=C(N2CCOCC2)C(=C\c2ccccc2)/CC1)C(=O)Nc1ccccc1F` stands 27% (active).
Under `Cc1nc2cc(S(=O)(=O)C(F)(F)F)ccc2s1` stands 101% (inactive); under `COc1ccccc1N=C(C)C1=C(O)COC1=O`, 102% (inactive).
With `Cc1c(S(=O)(=O)NCc2ccccc2)c(=O)n(C)c(=O)n1C`, the binding response (% of control) is 101% (inactive).
With `N=c1c2c(-c3ccccc3)c(-c3ccccc3)n(Cc3ccccc3)c2ncn1CCCO`, the binding response (% of control) was 110% (inactive).
Regarding `FC(F)(F)c1cccc(N/N=C/c2ccccc2)c1`, the binding response (% of control) is 105% (inactive).
On to `COc1cccc(OC)c1C(=O)Nc1ccc(Cc2ccncc2)cc1`, for which the binding response (% of control) is 101% (inactive).
Turning to `CN(CC(=O)Nc1cccc(F)c1)CC(=O)Nc1cccc([N+](=O)[O-])c1`, the binding response (% of control) was 103% (inactive).
Take `CCN(CC)CCCNC(=O)c1ccc2c(=O)n(Cc3ccc4c(c3)OCO4)c(=S)[nH]c2c1`: the binding response (% of control) is 101% (inactive).
On to `Cc1cccc(CSc2nnc(C)c(=O)n2N)c1`, for which the binding response (% of control) was 103% (inactive).
For the molecule `Cc1ccc(S(=O)(=O)NC(=O)N2CCCC(C)(C)C2)cc1`, the binding response (% of control) was 98% (inactive).
Then `CCOC(=O)c1cc2c(nc1NC(=S)Nc1ccccc1)CC(C)(CC)OC2` (configuration not stated), with 102% (inactive); and `Cc1c(-c2ccccc2)cn2c1-c1ccc(C)n1CC2`, with 93% (inactive); and `Cc1cccc(OCCNC(=O)CSc2ccc(C(F)(F)F)cc2[N+](=O)[O-])c1`, with 104% (inactive).
For `Cc1ccc(C(=O)N/C(=C/c2ccco2)C(=O)NCCc2c[nH]c3ccccc23)cc1C`, the binding response (% of control) is 105% (inactive).
With `Cc1ccc(CNC(=O)Cn2c(=O)c3sccc3n(Cc3cccc([N+](=O)[O-])c3)c2=O)cc1`, the binding response (% of control) was 102% (inactive).
Regarding `Cc1noc(C)c1S(=O)(=O)N(C)Cc1ccccc1`, the binding response (% of control) was 103% (inactive).
With `Cc1nn(-c2ccccc2)c(C)c1NC(=O)CCl`, the binding response (% of control) was 97% (inactive).
Consider `CC(C)CC(=O)NC(=S)NCc1ccccc1`, for which the binding response (% of control) was 99% (inactive).
Under `COc1ccc(C(=O)NCC(=O)N/N=C/c2ccc([N+](=O)[O-])o2)cc1OC` stands 93% (inactive); under `O=C(CN1C(=O)c2cccnc2Oc2ccc(Cl)cc21)Nc1ccc(F)cc1`, 103% (inactive); under `O=C(NC1CCN(Cc2ccccc2)CC1)c1ccc(Oc2cc(Cl)cc(Cl)c2)o1`, 97% (inactive).
For the molecule `O=C(CC1SCCNC1=O)Nc1ccc(Cl)c(Cl)c1` (configuration not stated), the binding response (% of control) was 106% (inactive).
As for `Cn1c(C(=O)NCCCN2CCCCC2)cc2sccc21`, the binding response (% of control) was 109% (inactive).
In the case of `CN(C)CCCNC(=O)c1cc(C(=O)Cc2ccc(Cl)cc2)c[nH]1`, the binding response (% of control) is 98% (inactive).
With `Cc1cccn2c(=O)c(/C=C3\SC(=S)N(CC(C)C)C3=O)c(NCCCOC(C)C)nc12`, the binding response (% of control) is 86% (inactive).
As to `COc1ccc(S(=O)(=O)Nc2ccc3oc(C)c(C(C)=O)c3c2)cc1`, the binding response (% of control) is 100% (inactive).
For the molecule `Cn1ccc(=Nc2ccc(NC(=O)c3ccc(N=c4ccn(C)c5ccc([N+](=O)[O-])cc45)cc3)cc2)cc1`, the binding response (% of control) is 105% (inactive).
In the case of `CC(C)(C)NC(=O)c1cccc(NC(=O)Cc2ccc(Br)cc2)c1`, the binding response (% of control) was 101% (inactive).
Consider `Cc1ccc(NC(=S)N(CCCN2CCCC2)Cc2cccn2Cc2ccc(Cl)cc2)cc1`, for which the binding response (% of control) is 104% (inactive).
Turning to `Cc1ccc(N(CCC(=O)O)S(=O)(=O)c2cccc(C(F)(F)F)c2)cc1`, the binding response (% of control) was 102% (inactive).
Take `Cc1ccc(C(=O)NC(=S)Nc2ccc3[nH]c(=O)[nH]c3c2)cc1C`: the binding response (% of control) is 100% (inactive).
As for `C=CCn1c(P(C)(=O)O)nc2ccccc21`, the binding response (% of control) was 97% (inactive).
Then `COc1cccc(NC(=S)NCCCN2CCOCC2)c1`, with 106% (inactive); and `O=C(NCCCN1CCCCCC1)C1CC(=O)N(C2CCCC2)C1` (configuration not stated), with 2% (active).
Take `CCNC(=O)CSc1nc(-c2ccccc2)cs1`: the binding response (% of control) is 104% (inactive).
Take `N=C1/C(=C/c2cccn2-c2cccc([N+](=O)[O-])c2)C(=O)N=C2SC=CN12`: the binding response (% of control) is 100% (inactive).
Turning to `CCn1c(NC(=O)c2ccccc2)c(-c2cccs2)c(=O)c2ccccc21`, the binding response (% of control) is 101% (inactive).
In the case of `CCOC(=O)CN(C)S(=O)(=O)c1ccc(-c2cc(C(=O)OC)sc2C(F)(F)F)cc1`, the binding response (% of control) was 103% (inactive).
As to `C/C(=N\NC(=O)CNC(=O)C(c1ccccc1)c1ccccc1)c1ccc(C)cc1`, the binding response (% of control) is 108% (inactive).
As to `O=C(NCCCN1CCN(c2ccc(F)cc2)CC1)Nc1ccc([N+](=O)[O-])cc1`, the binding response (% of control) is 107% (inactive).
As for `COc1cc(CC(=O)N/N=C/c2ccccc2)c([N+](=O)[O-])cc1OC`, the binding response (% of control) was 104% (inactive).
Consider `O=C(OCc1cc(Cl)ccc1OC(F)F)c1cccnc1`, for which the binding response (% of control) is 97% (inactive).
Consider `c1ccc2c(c1)C(=NC1CCCCC1)NC2=NC1CCCCC1`, for which the binding response (% of control) was 104% (inactive).
Regarding `Cc1ccc(NC(=O)COc2ccc(-n3ccnc3)cc2)cc1Cl`, the binding response (% of control) was 108% (inactive).
For the molecule `C/C(CC(=O)NC(C)(C)C)=N\NC(=O)c1ccco1`, the binding response (% of control) was 100% (inactive).
Then `Cc1no[n+]([O-])c1COc1ccccc1/C=C1\NC(=S)NC1=O`, with 101% (inactive).
For the molecule `Fc1ccc(-c2ccc(CNCc3ccccn3)o2)cc1Cl`, the binding response (% of control) is 103% (inactive).
Then `Cc1cnc(NC(=O)Cn2cnc3c2c(=O)n(C)c(=O)n3C)s1`, with 97% (inactive); and `CCOc1cc(C2C(C(=O)OC)=CN(C3CCCC3)C=C2C(=O)OC)cc(Br)c1O`, with 109% (inactive); and `CCN1CCN(c2nc(Nc3cc(OC)ccc3OC)nc(Nc3cc(OC)ccc3OC)n2)CC1`, with 106% (inactive).
Take `C=CCN(CC=C)S(=O)(=O)c1ccc(C(=O)Nc2sc3c(c2C(N)=O)CCCCC3)cc1`: the binding response (% of control) is 100% (inactive).
Then `O=C(O)c1cccnc1NC1CCCC1`, with 108% (inactive); and `COc1ccc(N2CCN(Cc3nnc(-c4ccccc4)o3)CC2)cc1`, with 96% (inactive).
Then `COc1cc(C)nc(N2CCCC(C(=O)NCC(C)C)C2)n1` (configuration not stated), with 96% (inactive); and `COc1ccc(CCNC(=O)CSc2nnc3ccc(-c4ccncc4)nn23)cc1`, with 105% (inactive).
As for `CCOC(=O)c1c(-c2ccccc2)csc1NC(=S)NC(=O)c1ccccc1`, the binding response (% of control) is 102% (inactive).
With `COc1cccc(Nc2ncccc2C(=O)O)c1`, the binding response (% of control) was 101% (inactive).
`COc1ccc(C(=O)C[n+]2ccc(C)cc2)cc1`: the binding response (% of control) was 103% (inactive).
Take `CCOc1nnc(C)c2c(C)n(-c3cccc(Cl)c3)nc12`: the binding response (% of control) was 91% (inactive).
`COc1ccc(-c2[nH]ncc2CN(C)Cc2c(C)n[nH]c2C)c(OC)c1`: the binding response (% of control) was 109% (inactive).
Then `COc1ccc(S(=O)(=O)N2CN(CCc3ccc(OC)c(OC)c3)c3nc4ccccc4nc32)cc1`, with 97% (inactive).
Consider `O=C(Nc1ccc2ccccc2c1)Nc1ccc2snnc2c1`, for which the binding response (% of control) is 105% (inactive).
With `CNC(C)C#Cc1ccc2sc3cc(OC)c(OC)cc3c(=O)c2c1` (configuration not stated), the binding response (% of control) was 104% (inactive).
Consider `CCO[C@H]1OC(C(=O)N2CCOCC2)=C[C@@H](c2ccc3c(c2)OCO3)[C@@H]1CCCO`, for which the binding response (% of control) is 104% (inactive).
Then `O=C(OCC1O[C@@H](OC(=O)c2cc(O)c(O)c(O)c2)[C@@H](OC(=O)c2cc(O)c(O)c(O)c2)[C@@H](OC(=O)c2cc(O)c(O)c(O)c2)[C@@H]1OC(=O)c1cc(O)c(O)c(O)c1)c1cc(O)c(O)c(O)c1` (some centres not stated), with 1% (active); and `O=C(NCc1ccccc1Cl)NC(=O)c1csc([N+](=O)[O-])c1`, with 103% (inactive).
As to `CCC(C)OC(=O)C(C)Oc1ccc(-c2ccccc2)cc1` (configuration not stated), the binding response (% of control) is 108% (inactive).
For the molecule `O=C(Cc1cccs1)N/N=C/c1ccc(OCc2ccccc2)cc1`, the binding response (% of control) was 104% (inactive).
Take `COc1ccccc1N1CCN(CCCCOc2ccc(F)cc2)CC1`: the binding response (% of control) is 103% (inactive).
On to `CCOC(=O)c1c(NC(=O)c2ccc(S(=O)(=O)N(C)CC3CCCO3)cc2)sc2c1CC(C)(C)NC2(C)C` (configuration not stated), for which the binding response (% of control) is 99% (inactive).
`C[N+](C)(C)CCNC(=O)c1c(O)c2c([nH]c1=O)CCCC2`: the binding response (% of control) is 99% (inactive).
With `O=C(NCCN1CCOCC1)[C@H](Cc1ccccc1)N1C(=O)c2ccccc2C1=O`, the binding response (% of control) is 100% (inactive).
With `COCC(C)NC(=O)COc1nncc2ccccc12` (configuration not stated), the binding response (% of control) was 95% (inactive).
For the molecule `N/C(=N\OS(=O)(=O)c1cccc([N+](=O)[O-])c1)c1ccncc1`, the binding response (% of control) is 104% (inactive).
With `Cc1ccc(C)c(CN2CCC(CNC(=O)Nc3ccc(C)c(F)c3)CC2)c1`, the binding response (% of control) is 107% (inactive).
Under `Cc1cccc(-c2ncc(CN3CCC(CO)(CCCc4ccccc4)CC3)cn2)c1` stands 107% (inactive); under `CCCc1nnc(SCC(=O)N2C(C)CCCC2C)n1CC` (configuration not stated), 111% (inactive).
Consider `C#CCOCCOCCOCCNc1nc(N2CCN(C(=O)C([C@@H](C)CC)n3cc(C(N)COC(=O)C(F)(F)F)nn3)CC2)nc(N2CCN(C(=O)[C@H](CCCCN)n3cc(C(N)CC(C)C)nn3)CC2)n1` (some centres not stated), for which the binding response (% of control) is 106% (inactive).
